An excerpt weighted towards active compounds, which were near 9.9% of everything screened.
Tau fibril FP: qHTS for Inhibitors of Tau Fibril Formation, Fluorescence Polarization; Potency, µM (top dose mostly 57.7 µM), for inactives: at the highest dose activity, negative = inhibition, hits mostly inhibitors; 280,000 tested, 0.39% active; K18 P301L tau heparin fibrillization, Alexa594 FP, 6 h; Microtubule-associated protein tau (Homo sapiens), P10636; active = well fitted curve in the direction sought with a large enough effect; inconclusive = small, poorly fitted or top-dose-only effect, or another doubt; inactive = no such curve, though single readings can be large; an effect the other way counts as inactive or inconclusive; also: nearly all actives have a fitted effect of over 55% in size
Target sequence (P10636 561-689 P618L limits assumed): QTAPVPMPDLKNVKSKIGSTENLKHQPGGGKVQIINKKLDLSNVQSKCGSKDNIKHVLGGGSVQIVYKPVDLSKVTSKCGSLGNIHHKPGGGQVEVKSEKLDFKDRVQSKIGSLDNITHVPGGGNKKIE
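Quantitative HTS format: compounds meet 15 uM recombinant K18 P301L tau and Alexa 594-tau tracer in 100 mM sodium acetate pH 7; 20 uM heparin triggers fibrillization at 37 C over 6 hr; FP gives the signal.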
Tau ThT inhib: qHTS for Inhibitors of Tau Fibril Formation, Thioflavin T Binding | 270,000 tested, 2.1% active | Potency, µM (series often up to 57.4 µM), inactives show at the top dose activity, negative = inhibition, usual class: inhibitors | recombinant tau K18 P301L, heparin-induced fibrillization, ThT fluorescence | AID 1460, 2008; active = well fitted curve in the direction sought with a large enough effect; inconclusive = small, poorly fitted or top-dose-only effect, or another doubt; inactive = no such curve, though single readings can be large; an effect the other way counts as inactive or inconclusive; also: nearly all actives have a fitted effect of over 55% in size
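Aggregation was driven by heparin (20 uM final) acting on recombinant tau […] bearing P301L in 100 mM sodium acetate pH 7; fibrils were detected with Thioflavin T.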
ALDH1A1 inh: qHTS Assay for Inhibitors of Aldehyde Dehydrogenase 1 (ALDH1A1); Aldehyde dehydrogenase 1A1 (Homo sapiens), P00352; Purified ALDH1A1, NADH fluorescence, propionaldehyde substrate; Potency, µM (series often up to 75.3 µM), for the others: at the top dose activity, negative = inhibition, usual class: inhibitors; 220,000 tested, 7.3% active;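 also: plate controls were no enzyme wells and a reference inhibitor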
Target sequence (P00352 whole entry, looked up): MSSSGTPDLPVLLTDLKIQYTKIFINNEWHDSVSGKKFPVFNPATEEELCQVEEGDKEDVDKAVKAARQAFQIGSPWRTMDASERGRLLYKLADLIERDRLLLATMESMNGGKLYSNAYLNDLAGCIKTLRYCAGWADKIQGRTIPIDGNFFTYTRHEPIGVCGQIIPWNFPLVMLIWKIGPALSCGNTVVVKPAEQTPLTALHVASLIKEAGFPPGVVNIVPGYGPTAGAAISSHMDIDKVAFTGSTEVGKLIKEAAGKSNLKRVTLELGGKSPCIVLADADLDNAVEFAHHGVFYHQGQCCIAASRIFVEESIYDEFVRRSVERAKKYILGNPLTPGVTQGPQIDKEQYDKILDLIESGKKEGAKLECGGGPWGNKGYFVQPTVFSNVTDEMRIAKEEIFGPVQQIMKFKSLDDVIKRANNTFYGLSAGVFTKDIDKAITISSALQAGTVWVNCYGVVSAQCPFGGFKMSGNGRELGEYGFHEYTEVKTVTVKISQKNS
HPGD inh: qHTS Assay for Inhibitors of HPGD (15-Hydroxyprostaglandin Dehydrogenase); AID 894, 2007; purified HPGD, NADH fluorescence kinetic, PGE2 substrate; 150,000 tested, 4.3% active; 15-hydroxyprostaglandin dehydrogenase [NAD(+)] (Homo sapiens), P15428; Potency, µM, inactives show at the top dose activity change, negative = inhibition, actives largely listed as inhibitors
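NADH formation kinetics: reaction with 30 uM PGE2 and 1 mM NAD+ (final), 20 nM enzyme, Tris-HCl pH 8 with Tween 20, after 15 min compound preincubation at room temperature. Fluorescence change, last versus first of five reads.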
JMJD2E inh: qHTS Assay for Inhibitors of Human Jumonji Domain Containing 2E (JMJD2E) | JMJD2E catalytic domain, FDH-coupled NADH fluorescence (FDH is formaldehyde dehydrogenase) | 230,000 tested, 1.6% active | Lysine-specific demethylase 4E (Homo sapiens), B2RXH2 | Potency, µM (doses to about 57.1 µM), without a hit: at the top dose activity change, negative = inhibition, most hits filed as inhibitors;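 also: 0% = wells with enzyme and -100% = buffer wells without enzyme; nearly all actives have a fitted effect of over 50% in size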
Tau fluor counter: Counterscreen qHTS for Inhibitors of Tau Fibril Formation, Fluorescence Polarization; Potency, µM (doses to about 57.7 µM), for inactives: at the highest dose activity change, negative = decrease; tau K18 P301L Alexa594 fluorescence, heparin fibrillization; 280,000 tested, 0.93% active; active = well fitted curve in the direction sought with a large enough effect; inconclusive = small, poorly fitted or top-dose-only effect, or another doubt; inactive = no such curve, though single readings can be large; an effect the other way counts as inactive or inconclusive; also: nearly all actives have a fitted effect of over 55% in size
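Human tau K18 P301L (15 uM unlabeled, 0.24 uM Alexa 594-labeled) in 100 mM sodium acetate pH 7 with 20 uM heparin, 6 hr at 37 C. ThT 30 uM added, 1 hr ambient; Alexa 594 FP and total fluorescence read at 555/632 nm.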
Active calls of the source: *; ? = inconclusive; . = not tested or not shown; [ ] = remark or other dose. Unless noted, calls follow the shape of the dose curve; as a rule, active = well fitted inhibition curve with a large enough effect (not every such curve was filed as active); inconclusive = small, poorly fitted or top-dose-only effect, or another doubt; inactive = no such curve, though single readings can be large or run the other way. Unless noted, % is scaled to controls: 0 for no effect and ±100 for the full control effect; potency is read from the fitted curve at half-maximal effect.

SMILES | Tau fibril FP | Tau ThT inhib | ALDH1A1 inh | HPGD inh | JMJD2E inh | Tau fluor counter
CN(C)CCNC(=S)Nc1ccc(F)c(F)c1F | -0.3% | -2.2% | -0.7% | . | -0.8% | 0.9%
O=C(NCc1ccco1)c1ccccc1-c1ccccc1 | -1.0% | -15.9% | -4.9% | -4.1% | 4.8% | -11.0%
CC(O)CNCCOc1ccccc1-c1ccccc1 (stereo unspecified) | 2.1% | -5.8% | 11.2µM* | . | 7.5% | -0.8%
Cc1ccc2cc(CN(CC3CCCO3)S(=O)(=O)c3ccccc3)c3nnnn3c2c1 (stereo unspecified) | 8.3% | -11.6% | 7.08µM* | -20.2% | -3.6% | -12.9%
CCOC(=O)C(=Nc1ccc(Cl)cc1)NO | 3.9% | 0.5% | 5.2% | -9.8% | 12.7% | 4.0%
COCCNC(=O)c1ccc2c(c1)nc(C)n2-c1cc(OC)c(OC)c(OC)c1 | -6.2% | 3.5% | 3.0% | 14.1µM* | 3.4% | 3.1%
O=C1CCC(C(=O)Nc2ccccc2N2CCOCC2)=NN1 | -2.4% | 3.8% | . | . | -6.1% | -2.2%
COc1ccc(-n2c(N3CCN(C)CC3)nc3sc4c(c3c2=O)CCCCC4)cc1 | -8.6% | 11.3% | 2.82µM* | ? | 7.7% | 4.5%
COc1cc(/C=N/Nc2snc(SC)c2C#N)ccc1O | 12.3% | ? | 0.9% | ? | ? | ?
O=c1c2ccccc2sc2nc(C3CCCCC3)n(Cc3ccco3)c(=O)c12 | -0.8% | 15.9% | 1.41µM* | 15.8µM* | -2.8% | 11.4%
CC(=O)OCC(=O)Nc1ccc(Br)c(C)c1 | 3.1% | 4.5% | 20.2% | . | 14.6% | 2.0%
COc1cc(OC)cc(C(=O)NNC(=S)Nc2ccc(S(N)(=O)=O)cc2)c1 | 9.6% | 13.1% | 11.2µM* | . | -2.9% | 17.6%
CCn1c(SCC(=O)NCc2ccco2)nnc1-c1c[nH]c2ccccc12 | 6.1% | -12.0% | -8.1% | -18.4% | 7.8% | -9.0%
c1ccc(CN=C2NN=C(c3cc4ccccc4o3)CS2)cc1 | -3.4% | ? | 28.2µM* | 15.8µM* | -18.6% | -18.0%
CC1(C)CC(=O)C2=C(C1)OC1=C(C(=O)CC(C)(C)C1)C2c1ccc(O)c([N+](=O)[O-])c1 | -11.2% | -14.0% | -6.5% | . | 4.8% | -18.1%
CC(Oc1ccc(O)cc1)(P(=O)(O)O)P(=O)(O)O | 1.3% | -7.9% | 0.5% | 1.1% | 1.58µM* | -7.4%
NC(=O)c1cc2c3ccccc3ccn2c1-c1ccccc1 | ? | 14.1µM* | . | . | ? | 14.1µM*[quencher]
Oc1ccc(Br)cc1/C=N/n1cnc2ccccc21 | ? | ? | 8.2% | 14.1µM* | 3.3% | ?
Cc1cccc(NS(=O)(=O)c2ccc(Cl)c(C(=O)O)c2)c1 | . | . | 14.2% | -9.0% | . | .
CCOC(=O)c1ccc(N2CCN(c3ccccc3F)CC2)c(NC(=O)Nc2cccc(OC)c2)c1 | ? | -9.6% | ? | ? | ? | ?
CCN(CC)S(=O)(=O)c1ccc2c(c1)C(=NO)c1cc(S(=O)(=O)N(CC)CC)ccc1-2 | ? | 3.4% | ? | 4.1% | ? | -27.2%
CCOC(=O)c1cnc2c(N=Nc3ccccc3)c(N)nn2c1N | -0.1% | 2.51µM* | 17.1% | -7.2% | 6.0% | -11.4%
COc1cc(NC(C)CCCN)c2ncccc2c1 (stereo unspecified) | -0.3% | -10.5% | -3.5% | -5.5% | ? | -15.0%
COc1cc(Cl)c(C)cc1NC(=O)c1cc2c(Cl)nc3ccc(C)cc3c2s1 | 4.1% | -5.8% | . | . | . | -10.5%
CC(C)c1ccc(SCc2noc(C(=O)NCC3CCCO3)c2C(=O)O)cc1 (stereo unspecified) | -5.5% | 6.8% | ? | 7.94µM* | 2.9% | -1.6%
SMILES | Tau fibril FP | Tau ThT inhib | ALDH1A1 inh | HPGD inh | JMJD2E inh | Tau fluor counter
CCn1c(SCC(=O)Nc2ccccc2)nc2nc3c(cc2c1=O)COC(C)(C)C3 | -4.5% | . | . | . | -5.6% | -9.7%
N#C/C(=C1/CCCCCN1)c1nc2ccccc2[nH]1 | -10.5% | 9.4% | 8.91µM* | -26.0% | -5.2% | -10.6%
CC(/C=N/n1c(-c2cccnc2)n[nH]c1=S)=C\c1ccccc1 | 1.2% | ? | ? | 3.16µM* | ? | -16.9%
Nn1c(SCC(=O)NC2CCCCC2)nnc1C1CC1 | 0.6% | -1.8% | 23.8µM* | -10.4% | 12.4% | -2.9%
COc1ccccc1-c1cc(C(F)(F)F)nc(S(C)(=O)=O)n1 | 8.1% | -6.3% | -4.4% | 25.1µM* | ? | -1.5%
Cc1n[nH]c(=S)n1/N=C/c1ccccc1OCc1ccc(Cl)cc1 | -8.2% | -5.6% | -6.2% | 10µM* | -5.8% | -13.5%
Cc1ccc(NC(=O)CN2C(=O)S/C(=C\c3cc(C)n(C)c3C)C2=O)cc1 | -8.4% | ? | 1.9% | -1.5% | -0.1% | ?
Cc1oc(-c2ccccc2Cl)nc1CSc1nc2c(c(=O)[nH]1)CCCC2 | -4.2% | . | . | . | -1.0% | -7.0%
CC(=O)NC(Cc1ccc(C(C)C)cc1)C(=O)NC1CCN(c2nc(C)cc(C)n2)CC1 (stereo unspecified) | -3.1% | -2.7% | ? | -13.8% | -1.4% | -4.2%
COc1ccccc1NC(=O)C(C)Sc1nnnn1C (stereo unspecified) | 3.7% | -2.2% | 8.91µM* | -4.3% | -3.6% | 2.2%
COc1ccc(C(C)=O)cc1CN1C(=O)NC2(CCCCCCC2)C1=O | -7.0% | -4.0% | 6.31µM* | . | 4.6% | -10.2%
COc1ccc(CCn2c(C)c(C(C)=O)c(C(C)=O)c2C)cc1OC | -6.9% | 3.2% | 0.4% | . | -16.9% | -2.2%
CCc1nnc(SCC(=O)NC2CCCC2)nc1CC | -3.8% | -5.8% | 11.8% | 15.8µM* | 8.6% | -10.3%
Cc1nn(CC(=O)Nc2ccc(C(=O)N3CCCCC3)cc2)c(=O)c2ccccc12 | -3.4% | -2.4% | 12.6µM* | 1.12µM* | 4.9% | 8.5%
CCC(=O)C1=C(c2ccc(OC)c(OC)c2)N(C(=O)CC)n2c(nnc2-c2ccc(C)cc2)S1 | -10.1% | -17.8% | . | . | . | -24.1%
Cc1ccc(NC(=O)Cn2c(=O)c3ccccc3n3nncc23)cc1 | -12.1% | 7.4% | . | . | . | -0.7%
O=C(COC(=O)Cc1c(Cl)cccc1Cl)NCCC1=CCCCC1 | 1.7% | 0.0% | -6.2% | 12.6µM* | 1.7% | -5.9%
CCC(=O)c1c[nH]c(C(=O)NCc2cccnc2)c1 | 4.0% | 8.6% | -2.3% | . | -2.7% | 8.5%
